Experimental data from PubChem BioAssay (Tox21).
Records with an inconclusive call do not appear. Calls of active or inactive are those of the source. Unless noted, calls come from the whole dose curve; as a rule, active = well fitted curve in the direction sought with a large enough effect in the repeat runs; inconclusive = weak or mixed curves; inactive = no such curve, though single readings can be large; an effect the other way counts as inactive or inconclusive.

Assays:
[1] = biological target: Estrogen receptor (Homo sapiens) (UniProt P03372); assay: qHTS assay to identify small molecule antagonists of the estrogen receptor alpha (ER-alpha) signaling pathway using the BG1 cell line in the presence of 0.1 nM 17-beta-estradiol (AID 1259244); note: nearly all actives have a fitted effect of over 50% in size
Sequence of Estrogen receptor (Homo sapiens) (P03372 whole entry, looked up): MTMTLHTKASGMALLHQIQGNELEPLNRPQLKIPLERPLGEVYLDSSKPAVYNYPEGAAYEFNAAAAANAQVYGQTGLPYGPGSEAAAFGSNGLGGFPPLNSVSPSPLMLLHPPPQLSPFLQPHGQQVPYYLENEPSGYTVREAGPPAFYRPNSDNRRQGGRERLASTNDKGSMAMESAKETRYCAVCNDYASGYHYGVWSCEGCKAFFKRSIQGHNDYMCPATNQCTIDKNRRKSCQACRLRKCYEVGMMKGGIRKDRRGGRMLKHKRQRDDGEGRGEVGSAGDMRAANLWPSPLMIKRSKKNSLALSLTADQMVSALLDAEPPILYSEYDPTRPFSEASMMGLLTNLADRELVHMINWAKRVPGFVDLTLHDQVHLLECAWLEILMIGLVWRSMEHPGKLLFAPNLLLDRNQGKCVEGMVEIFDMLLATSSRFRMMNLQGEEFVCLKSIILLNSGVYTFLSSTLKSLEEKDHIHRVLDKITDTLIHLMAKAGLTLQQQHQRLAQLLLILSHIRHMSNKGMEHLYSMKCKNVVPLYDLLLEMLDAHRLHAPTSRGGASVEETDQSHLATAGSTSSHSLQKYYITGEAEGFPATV
Method in brief: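 Cells: VM7Luc4E2, endogenous ER-alpha, 4x ERE-luc stable. Pre-culture 5 d, phenol red-free, charcoal-stripped FBS. Plated 24 h, compound + E2 0.1 nM final, 22 h 37C/5% CO2. Readout ONE-Glo luminescence.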

[2] = qHTS assay to identify small molecule HDAC inhibitors (AID 1259364); note: top concentration of the series differs between compounds; nearly all actives have a fitted effect of over 45% in size
Method in brief: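 Luminescence from a cell-permeant luminogenic class I/II HDAC substrate reports endogenous deacetylase activity in intact HCT-116 cells treated with compounds for 2 h.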

[3] = qHTS assay to identify small molecule HDAC inhibitors - cell viability counter screen (AID 1259365); note: series mostly up to about 92 µM; nearly all actives have a fitted effect of over 50% in size
Method in brief: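 After overnight seeding at 1,500 cells per well, wild-type HCT-116 cultures took up compounds in DMSO for 2hr at 37 C. Viable cell content came from luminescence with CellTiter-Glo.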

[4] = qHTS assay to identify small molecule agonists of the sonic hedgehog signaling (Shh) pathway - cell viability counter screen (AID 1259366); note: nearly all actives have a fitted effect of over 50% in size
Method in brief: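 Same-well cytotoxicity read. Gli1-Luc reporter 3T3 cells; compounds 24hr, 37C/5% CO2; CellTiter-Fluor fluorescence.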

[5] = qHTS assay to identify small molecule antagonists of the sonic hedgehog signaling (Shh) pathway - cell viability counter screen (AID 1259367); note: nearly all actives have a fitted effect of over 55% in size
Method in brief: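 After a 4 hr settling period, 3T3 Gli1-Luc cells were treated with DMSO-dissolved chemicals and conditioned medium, kept 24 hr at 37C in 5% CO2, and assayed for viability by CellTiter-Fluor fluorescence following 1 hr reagent incubation.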

[6] = qHTS assay to identify small molecule agonists of the sonic hedgehog signaling (Shh) pathway (AID 1259368; calls by dose curve;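 note: NIH/3T3-derived 3T3Gli1-Luc cells carrying a stable Gli1-driven firefly luciferase reporter; series mostly up to about 92 µM; nearly all actives have a fitted effect of over 15% in size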)
Method in brief: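 3T3Gli1-Luc (NIH/3T3 clone, stable Gli1-Luc); 4 hr pre-incubation, then cpd in DMSO 24 hr, 37 C/5% CO2; luciferase reagent 30 min RT; luminescence.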

[7] = qHTS assay to identify small molecule antagonists of the sonic hedgehog signaling (Shh) pathway (AID 1259369; calls by dose curve; note: nearly all actives have a fitted effect of over 45% in size)
Method in brief: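 3T3Gli1-Luc, conditioned-medium-stimulated, 24hr cpd, 37C/5% CO2; Gli1-driven firefly Luc luminescence after 30min RT with luciferase reagent. Cells plated 4hr before cpd.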

[8] = biological target: Estrogen receptor beta (Homo sapiens) (UniProt Q92731); assay: qHTS assay to identify small molecule agonists of the estrogen receptor beta (ER-beta) signaling pathway (AID 1259377; active = well fitted activation curve with a large enough effect in the signal ratio in the repeat runs, not every such curve was filed as active; the % refers to the signal ratio)
Sequence of Estrogen receptor beta (Homo sapiens) (Q92731 whole entry, looked up): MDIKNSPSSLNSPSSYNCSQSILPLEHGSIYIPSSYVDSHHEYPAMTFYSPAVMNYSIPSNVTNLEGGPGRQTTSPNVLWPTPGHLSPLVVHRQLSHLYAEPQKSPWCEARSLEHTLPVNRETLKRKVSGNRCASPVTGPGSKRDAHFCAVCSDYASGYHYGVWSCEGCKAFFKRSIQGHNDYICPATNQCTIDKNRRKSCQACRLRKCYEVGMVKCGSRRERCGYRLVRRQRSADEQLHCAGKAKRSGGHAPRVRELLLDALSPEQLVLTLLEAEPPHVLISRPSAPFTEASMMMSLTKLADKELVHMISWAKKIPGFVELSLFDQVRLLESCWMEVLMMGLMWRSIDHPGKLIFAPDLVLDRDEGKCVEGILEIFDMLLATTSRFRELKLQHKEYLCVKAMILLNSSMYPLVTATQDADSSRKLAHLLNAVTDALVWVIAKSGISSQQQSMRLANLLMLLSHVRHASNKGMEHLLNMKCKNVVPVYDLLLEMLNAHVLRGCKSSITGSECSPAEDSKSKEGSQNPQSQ
Method in brief: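 Read-out: beta-lactamase FRET fluorescence. Cell line: ER-beta-UAS-bla HEK293T in 2% charcoal-stripped FBS. Exposure: 16 hr at 37C. Substrate step: 2 h at room temperature.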

[9] = biological target: Estrogen receptor beta (Homo sapiens) (UniProt Q92731); assay: qHTS assay to identify small molecule antagonists of the estrogen receptor beta (ER-beta) signaling pathway (AID 1259378; active = well fitted inhibition curve with a large enough effect in the signal ratio in the repeat runs, not every such curve was filed as active; the % refers to the signal ratio)
Method in brief: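 ER-beta-UAS-bla HEK293T (GripTite) cells in 2% charcoal-stripped FBS medium were preincubated 6 hr at 37C, dosed with compound, then stimulated with 1 nM E2 (final) for 16 hr; beta-lactamase reporter read by B/G FRET fluorescence after 2 hr substrate loading.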

[10] = qHTS assay to identify small molecule agonists of the androgen receptor (AR) signaling pathway in the presence of an antagonist - cell viability counter screen (AID 1259379);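 note: MDA-kb2 human breast cancer cells carrying an MMTV luciferase reporter; series mostly up to about 92 µM; nearly all actives have a fitted effect of over 25% in size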
Method in brief: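 Cells: MDA-kb2 (MMTV-luc, AR and GR elements), 3,000/well, 5 hr settle. Added: nilutamide 3.0uM final, then compounds (15 conc.). Incubation: 16 hr, 37C, no CO2. Read-out: CellTiter-Fluor, 1 hr, fluorescence.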

[11] = qHTS assay to identify small molecule agonists of the estrogen receptor beta (ER-beta) signaling pathway - cell viability counter screen (AID 1259380); note: nearly all actives have a fitted effect of over 30% in size
Method in brief: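 HEK293T ER-beta-UAS-bla; 2% CS-FBS; 6 hr pre-plate, 16 hr cpd at 37C/5% CO2; LiveBLAzer read first, then CellTiter-Glo 30 min RT, luminescence.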

[12] = qHTS assay to identify small molecule antagonists of the estrogen receptor beta (ER-beta) signaling pathway - cell viability counter screen (AID 1259382); note: series mostly up to about 92 µM; nearly all actives have a fitted effect of over 55% in size
Method in brief: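 Cells: ER-beta-UAS-bla HEK293T, 2,000/well, 2% CS-FBS, 6 hr settle. Cpd + E2 (1nM final), 16 hr, 37C/5% CO2. Bla FRET substrate 2 hr RT, then CellTiter-Glo 30 min RT, luminescence.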

[13] = biological target: Estrogen receptor (Homo sapiens) (UniProt P03372); assay: qHTS assay to identify small molecule agonists of the estrogen receptor alpha (ER-alpha) signaling pathway in the presence of an antagonist (AID 1259383; calls by dose curve; note: top concentration of the series differs between compounds; nearly all actives have a fitted effect of over 15% in size)
Method in brief: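 VM7Luc4E2, endog. ER-alpha + 4×ERE-luc; charcoal-stripped FBS, phenol red-free, 5 d; 24hr plating; +10.0nM ICI-182,780 (final); cpds 15 conc, 22hr, 37C/5% CO2; ONE-Glo luminescence.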

[14] = qHTS assay to identify small molecule agonists or antagonists of the thyroid stimulating hormone receptor (TSHR) signaling pathway - wild type cell line counter screen (AID 1259384; calls by dose curve)
Method in brief: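 Wild-type HEK293 cells were plated 18 h at 37 C/5% CO2, pin-dosed with compound plus Ro20-1724 medium, held 30 min at room temperature, then given cAMP-d2 and anti-cAMP-cryptate; fluorescence was read after 1 h. Fifteen concentrations, triplicate.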

[15] = biological target: Thyrotropin receptor (Homo sapiens) (UniProt P16473); assay: qHTS assay to identify small molecule antagonists of the thyroid stimulating hormone receptor (TSHR) signaling pathway (AID 1259385; calls by dose curve; note: nearly all actives have a fitted effect of over 20% in size)
Sequence of Thyrotropin receptor (Homo sapiens) (P16473 whole entry, looked up): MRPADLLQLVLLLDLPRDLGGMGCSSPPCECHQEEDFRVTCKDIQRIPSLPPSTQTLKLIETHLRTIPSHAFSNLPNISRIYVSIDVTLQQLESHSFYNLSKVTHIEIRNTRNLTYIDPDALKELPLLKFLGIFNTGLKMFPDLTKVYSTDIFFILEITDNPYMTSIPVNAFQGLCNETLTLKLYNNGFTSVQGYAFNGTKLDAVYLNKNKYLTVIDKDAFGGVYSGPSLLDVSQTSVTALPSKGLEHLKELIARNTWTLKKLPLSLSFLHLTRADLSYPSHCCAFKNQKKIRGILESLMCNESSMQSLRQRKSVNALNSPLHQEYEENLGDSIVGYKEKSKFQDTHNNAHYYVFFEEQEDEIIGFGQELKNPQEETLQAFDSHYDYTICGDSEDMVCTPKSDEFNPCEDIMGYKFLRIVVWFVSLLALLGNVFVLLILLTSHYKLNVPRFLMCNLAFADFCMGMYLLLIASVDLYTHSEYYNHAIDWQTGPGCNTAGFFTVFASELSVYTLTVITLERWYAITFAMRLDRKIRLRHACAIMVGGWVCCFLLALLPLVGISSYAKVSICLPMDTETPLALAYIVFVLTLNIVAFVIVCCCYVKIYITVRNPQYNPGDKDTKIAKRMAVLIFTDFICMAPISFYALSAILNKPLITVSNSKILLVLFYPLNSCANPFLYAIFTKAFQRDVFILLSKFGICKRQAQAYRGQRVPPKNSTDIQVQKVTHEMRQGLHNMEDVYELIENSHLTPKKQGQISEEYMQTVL
Method in brief: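 TSHR-HEK293 cells were plated and held 18 h at 37C/5% CO2, then given compound plus Ro20-1724 and stimulated with TSH at 1.5 ng/mL final. After 30 min at room temperature, cAMP was detected with cAMP-d2/anti-cAMP-cryptate (1 h) by fluorescence.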

[16] = qHTS assay to identify small molecule agonists of the estrogen receptor alpha (ER-alpha) signaling pathway in the presence of an antagonist - cell viability counter screen (AID 1259386);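 note: series mostly up to about 92 µM; cells exposed to compounds for 22 h at 37 °C before the viability read; nearly all actives have a fitted effect of over 30% in size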
Method in brief: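 VM7Luc4E2, stripped-serum pre-culture 5 d; 24hr plating; +ICI-182,780 10.0nM final; cpds 15 conc, 22hr, 37C/5% CO2; CellTiter-Fluor added at 21hr, fluorescence 1hr later.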

[17] = biological target: Progesterone receptor (Homo sapiens) (UniProt P06401); assay: qHTS assay to identify small molecule antagonists of the progesterone receptor (PR) signaling pathway (AID 1346795; active = well fitted inhibition curve with a large enough effect in the signal ratio in the repeat runs, not every such curve was filed as active; the % refers to the signal ratio)
Sequence of Progesterone receptor (Homo sapiens) (P06401 whole entry, looked up): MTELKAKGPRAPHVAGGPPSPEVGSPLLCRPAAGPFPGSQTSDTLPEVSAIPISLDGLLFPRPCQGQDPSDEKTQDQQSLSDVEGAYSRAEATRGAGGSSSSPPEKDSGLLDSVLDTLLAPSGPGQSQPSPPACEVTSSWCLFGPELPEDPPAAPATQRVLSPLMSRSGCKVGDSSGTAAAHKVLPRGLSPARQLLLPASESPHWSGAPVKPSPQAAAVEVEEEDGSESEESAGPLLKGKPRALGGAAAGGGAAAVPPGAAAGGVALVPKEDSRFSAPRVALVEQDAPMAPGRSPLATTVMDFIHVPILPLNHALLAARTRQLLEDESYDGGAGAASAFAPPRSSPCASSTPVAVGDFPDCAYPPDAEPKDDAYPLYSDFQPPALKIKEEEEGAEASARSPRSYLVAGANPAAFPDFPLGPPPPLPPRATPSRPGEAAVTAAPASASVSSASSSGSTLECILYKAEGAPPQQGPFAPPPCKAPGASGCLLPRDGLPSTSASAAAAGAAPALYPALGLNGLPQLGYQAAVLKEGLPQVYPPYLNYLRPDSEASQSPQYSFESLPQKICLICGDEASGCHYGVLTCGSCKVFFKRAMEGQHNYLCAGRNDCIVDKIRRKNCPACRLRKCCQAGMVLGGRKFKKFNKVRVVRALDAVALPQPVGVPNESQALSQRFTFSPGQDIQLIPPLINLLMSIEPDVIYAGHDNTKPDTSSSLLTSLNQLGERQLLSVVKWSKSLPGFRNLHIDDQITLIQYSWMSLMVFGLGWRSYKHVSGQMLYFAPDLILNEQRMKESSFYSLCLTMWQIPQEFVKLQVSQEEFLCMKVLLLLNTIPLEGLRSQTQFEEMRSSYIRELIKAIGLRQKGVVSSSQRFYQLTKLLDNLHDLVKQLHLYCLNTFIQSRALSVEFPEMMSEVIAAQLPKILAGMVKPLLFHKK
Method in brief: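 In HEK293T cells bearing the PR-UAS-bla reporter, compound effects on promegestone-driven (1 nM) beta-lactamase expression are assessed after 16 hr using a fluorescent FRET substrate incubated 2 hr at room temperature.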

[18] = biological target: Progesterone receptor (Homo sapiens) (UniProt P06401); assay: qHTS assay to identify small molecule agonists of the progesterone receptor (PR) signaling pathway (AID 1346784; calls by dose curve; note: nearly all actives have a fitted effect of over 30% in size)
Method in brief: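 Compounds were tested for PR agonism in HEK 293T cells bearing a beta-lactamase gene under UAS control. Treatment lasted 16 hr at 37C; signal came from fluorescence of a FRET substrate.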

[19] = biological target: Androgen receptor (Homo sapiens) (UniProt P10275); assay: qHTS assay to identify small molecule agonists of the androgen receptor (AR) signaling pathway in the presence of an antagonist (AID 1259381; calls by dose curve; note: nearly all actives have a fitted effect of over 15% in size)
Sequence of Androgen receptor (Homo sapiens) (P10275 whole entry, looked up): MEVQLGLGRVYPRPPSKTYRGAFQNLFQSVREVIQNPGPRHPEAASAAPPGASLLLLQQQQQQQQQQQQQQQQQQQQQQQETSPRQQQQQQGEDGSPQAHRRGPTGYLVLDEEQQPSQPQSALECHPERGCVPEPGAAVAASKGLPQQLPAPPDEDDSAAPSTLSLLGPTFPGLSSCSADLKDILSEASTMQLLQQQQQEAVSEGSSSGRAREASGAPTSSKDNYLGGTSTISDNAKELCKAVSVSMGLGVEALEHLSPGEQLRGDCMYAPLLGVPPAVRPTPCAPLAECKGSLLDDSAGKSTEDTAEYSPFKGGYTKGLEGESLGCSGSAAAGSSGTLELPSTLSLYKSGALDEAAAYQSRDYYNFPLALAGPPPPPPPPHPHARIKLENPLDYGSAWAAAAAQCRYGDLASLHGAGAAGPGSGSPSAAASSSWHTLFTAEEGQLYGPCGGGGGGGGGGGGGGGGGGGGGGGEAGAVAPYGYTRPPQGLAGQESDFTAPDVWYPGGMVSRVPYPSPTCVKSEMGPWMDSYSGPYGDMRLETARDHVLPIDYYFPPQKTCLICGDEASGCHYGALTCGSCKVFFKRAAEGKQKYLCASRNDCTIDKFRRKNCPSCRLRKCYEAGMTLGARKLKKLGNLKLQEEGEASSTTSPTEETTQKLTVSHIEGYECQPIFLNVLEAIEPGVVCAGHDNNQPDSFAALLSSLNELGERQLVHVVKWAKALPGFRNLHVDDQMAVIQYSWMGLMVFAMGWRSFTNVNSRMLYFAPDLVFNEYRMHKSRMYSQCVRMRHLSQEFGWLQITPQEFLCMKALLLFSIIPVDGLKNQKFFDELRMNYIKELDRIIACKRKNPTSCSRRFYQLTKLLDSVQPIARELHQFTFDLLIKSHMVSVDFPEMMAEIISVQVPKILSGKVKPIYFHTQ
Method in brief: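 MDA-kb2 cells, 3,000/well, rested 5hr at 37C/0% CO2 → nilutamide 3.0uM final or buffer → compounds, 15 conc. → 16hr at 37C → ONE-Glo, 30min RT → luminescence.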
% is set by controls: 0 for no effect and ±100 for the full control effect.

O=S(O)O
inactive: activity change, negative = inhibition [1] -4.06% [at 19 µM] | activity change, negative = inhibition [2] 2.9% [at 19 µM] | activity change, negative = cytotoxicity [3] 2.88% [at 19 µM] | viability change, negative = cytotoxic [4] 2.93% [at 19 µM] | viability change, negative = cytotoxic [5] 0.928% [at 19 µM] | activity change [6] -1.4% [at 18.9 µM, active compounds read high] | activity change, negative = inhibition [7] 12.9% [at 19 µM] | activation [8] -0.957% [at 19 µM] | activity, negative = inhibition [9] 1.38% [at 19 µM] | activity change, negative = cytotoxicity [10] 1.09% [at 19 µM] | activity change, negative = cytotoxicity [11] -0.0055% [at 19 µM] | activity change, negative = cytotoxicity [12] 4.33% [at 19 µM] | activation [13] -0.842% [at 19 µM] | cAMP activity change [14] -1.65% [at 18.9 µM] | activity change, negative = inhibition [15] 0.0817% [at 19 µM] | activity change, negative = cytotoxicity [16] 0.0003% [at 19 µM]

CCOC(=O)COc1ccc(C)cc1
inactive: Potency [1] | Potency [2] | Potency [3] | Potency [4] | Potency [5] | Potency [6] | Potency [7] | Potency [8] | Potency [9] | Potency [10] | Potency [11] | Potency [12] | Potency [13] | outcome [14] | Potency [15] | Potency [16] | Potency [17]

C/C=C/CO
inactive: Potency [1] | Potency [2] | Potency [3] | Potency [4] | Potency [5] | Potency [6] | Potency [7] | Potency [9] | Potency [10] | Potency [11] | Potency [12] | Potency [13] | outcome [14] | Potency [16] | outcome [18] | Potency [17]

CC(C)=CCCC(C)CCOC(=O)C(C)C (stereo not drawn)
inactive: Potency [1] | Potency [2] | Potency [3] | Potency [4] | Potency [5] | Potency [6] | Potency [7] | Potency [8] | Potency [9] | Potency [10] | Potency [11] | Potency [12] | Potency [13] | outcome [14] | Potency [15] | Potency [16] | outcome [18] | Potency [17]

Brc1ccccn1
inactive: Potency [1] | Potency [2] | Potency [3] | Potency [4] | Potency [5] | Potency [6] | Potency [7] | Potency [8] | Potency [9] | Potency [10] | Potency [11] | Potency [12] | Potency [13] | outcome [14] | Potency [15] | Potency [16] | outcome [18] | Potency [17]

OCCCc1cccnc1
inactive: Potency [1] | Potency [2] | Potency [3] | Potency [4] | Potency [5] | Potency [6] | Potency [7] | Potency [10] | Potency [11] | Potency [19] | Potency [13] | outcome [14] | Potency [15] | Potency [16] | outcome [18] | Potency [17]

CN(C)CCN1CCOCC1
inactive: Potency [1] | Potency [2] | Potency [3] | Potency [4] | Potency [5] | Potency [6] | Potency [7] | Potency [8] | Potency [9] | Potency [10] | Potency [11] | Potency [12] | Potency [13] | outcome [14] | Potency [15] | outcome [18] | Potency [17]

CC[N+](CC)(CC)Cc1ccccc1
inactive: Potency [1] | Potency [2] | Potency [3] | Potency [4] | Potency [5] | Potency [6] | Potency [7] | Potency [8] | Potency [9] | Potency [10] | Potency [11] | Potency [12] | Potency [13] | Potency [16] | outcome [18] | Potency [17]

CCc1c(C(=O)O)c(=O)cnn1-c1ccc(Cl)cc1
inactive: Potency [1] | Potency [2] | Potency [3] | Potency [4] | Potency [5] | Potency [6] | Potency [7] | Potency [8] | Potency [9] | Potency [10] | Potency [11] | Potency [12] | Potency [13] | outcome [14] | Potency [15] | Potency [16] | outcome [18] | Potency [17]

CC1CCCCC1
inactive: Potency [1] | Potency [2] | Potency [3] | Potency [4] | Potency [5] | Potency [6] | Potency [7] | Potency [8] | Potency [9] | Potency [10] | Potency [11] | Potency [19] | Potency [13] | outcome [14] | Potency [16] | outcome [18] | Potency [17]

CCc1c(Br)c(Br)c(Br)c(Br)c1Br
inactive: Potency [1] | Potency [2] | Potency [3] | Potency [4] | Potency [5] | Potency [6] | Potency [7] | Potency [8] | Potency [9] | Potency [10] | Potency [11] | Potency [19] | Potency [12] | Potency [13] | Potency [16] | Potency [17]

CCCCCCCCC(C)=O
inactive: Potency [1] | Potency [2] | Potency [3] | Potency [4] | Potency [5] | Potency [6] | Potency [7] | Potency [10] | Potency [11] | Potency [19] | Potency [12] | Potency [13] | outcome [14] | Potency [15] | Potency [16] | outcome [18] | Potency [17]

OCCCCl
inactive: Potency [1] | Potency [2] | Potency [3] | Potency [4] | Potency [5] | Potency [6] | Potency [7] | Potency [10] | Potency [11] | Potency [19] | Potency [13] | outcome [14] | Potency [15] | Potency [16] | Potency [17]

CCCCCCCC/C=C/CCCOC(C)=O
inactive: Potency [1] | Potency [2] | Potency [3] | Potency [4] | Potency [5] | Potency [6] | Potency [8] | Potency [9] | Potency [10] | Potency [11] | Potency [12] | Potency [13] | outcome [14] | Potency [15] | outcome [18] | Potency [17]
